High-throughput results as filed in PubChem.
PLK1 PBD block: qHTS for Inhibitors of PLK1-PDB (polo-like kinase 1 - polo-box domain): Primary Screen. Serine/threonine-protein kinase PLK1 (Homo sapiens), P53350. Plk1 PBD binding of FITC phosphopeptide, fluorescence polarization. Potency, µM, for inactives: max response, negative = inhibition, most hits filed as inhibitors. 2.8% of 360,000 active. AID 720504, 2013; note: series mostly up to about 57 µM; % is set by controls: 0 for no effect and ±100 for the full control effect; nearly all actives have a fitted effect of over 65% in size
HP1b chromo inh: HTS for Inhibitors of HP1-beta Chromodomain Interactions with Methylated Histone Tails. Chromobox protein homolog 1 (Homo sapiens), P83916. AlphaScreen HP1-beta / biotin-H3K9me3 peptide binding. Potency, µM (series often up to 114 µM), inactives show top-dose activity change, negative = inhibition, usual class: inhibitors. 0.56% of 390,000 active. AID 540317, 2011; note: nearly all actives have a fitted effect of over 70% in size
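HP1-beta protein (50 nM final) preincubated 30 min at room temperature with biotinylated H3(1-18)K9me3 peptide (50 nM) in PBS pH 7.4, 0.01% Tween-20, then compound added for 30 min. AlphaScreen streptavidin donor/nickel chelate acceptor beads (10 ug/mL final), 30 min dark, luminescence read.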
JMJD2A Tudor: qHTS Assay for Inhibitors of JMJD2A-Tudor Domain; Lysine-specific demethylase 4A (Homo sapiens), O75164; AlphaScreen JMJD2A-Tudor / H3K4me3 peptide binding; Potency, µM (series often up to 114 µM), inactives show at the top dose activity change, negative = inhibition, usual class: inhibitors; 4.4% of 390,000 active; note: % is set by controls: 0 for no effect and ±100 for the full control effect; nearly all actives have a fitted effect of over 50% in size
G9a inh: qHTS Assay for Inhibitors of Histone Lysine Methyltransferase G9a. G9a H3K9 monomethylation, AlphaScreen, 2 h. Potency, µM (top dose mostly 102 µM), inactives show at the top dose activity, negative = inhibition, actives largely listed as inhibitors. Histone-lysine N-methyltransferase EHMT2 (Homo sapiens), Q96KQ7. 8.8% of 350,000 active; note: % is set by controls: 0 for no effect and ±100 for the full control effect; nearly all actives have a fitted effect of over 75% in size
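Quantitative HTS format: methyltransferase activity on a biotin-tagged H3K9 peptide is measured by AlphaScreen, using a rabbit anti-monomethyl-H3K9 antibody with streptavidin donor and anti-IgG acceptor beads. Final levels are 20 nM enzyme, 500 nM peptide, 20 uM SAM; 2 h RT.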
BAZ2B block: qHTS Assay for Inhibitors of BAZ2B; AlphaScreen BAZ2B-H3K14Ac peptide displacement; Potency, µM (top dose mostly 114 µM), inactives show at the top dose activity change, negative = inhibition, hits mostly inhibitors; 4.4% of 360,000 active; AID 504333, 2011; note: % is set by controls: 0 for no effect and ±100 for the full control effect; nearly all actives have a fitted effect of over 60% in size
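BAZ2B (50 nM) with biotin-H3(5-23)K14Ac peptide (50 nM) in PBS pH 7.4, 0.01% Tween-20, preformed 30 min, then compound 30 min at room temperature; top concentration 110uM. AlphaScreen streptavidin donor/nickel chelate acceptor beads (10 ug/mL final), 20 min dark, signal read.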
Sfp PPTase inh: qHTS Assay for Inhibitors of Bacillus subtilis Sfp phosphopantetheinyl transferase (PPTase); 4'-phosphopantetheinyl transferase ffp (Bacillus subtilis), Q9F4F7; Potency, µM, inactives show largest response in the series, negative = inhibition, actives largely listed as inhibitors; Biochemical Sfp PPTase activity, qHTS; 3.5% of 310,000 active;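 note: the enzyme is Sfp with the accession as filed and its product quenches rhodamine fluorescence; 0% = enzyme reaction without inhibitor and -100% = no enzyme wells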
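Fluorescence-quenching assay with 15 nM Sfp, 5 uM rhodamine-CoA and 12.5 uM BHQ-2-labelled ybbR peptide in pH 7.6 Hepes/MgCl2 buffer. Enzyme was pre-incubated with compound for 15 min at room temperature. Rate was taken from the 30-min fluorescence change (525/598 nm).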
Starred values were filed as active, the others as inactive; [ ] = dose if it differs, or a comment. An excerpt weighted towards active compounds, which were near 12% of everything screened. Calls come from the whole dose curve; as a rule, active = well fitted curve in the direction sought with a large enough effect; inconclusive = small, poorly fitted or top-dose-only effect, or another doubt; inactive = no such curve, though single readings can be large; an effect the other way counts as inactive or inconclusive. Potency is the fitted concentration of half-maximal effect.

Results for O=C(Nc1cc(Cl)ccc1-n1cncn1)c1cc(F)cc(F)c1 ?
PLK1 PBD block: -1%; HP1b chromo inh: 12%; JMJD2A Tudor: -5%; G9a inh: 50µM*; BAZ2B block: 9%

How did CC(=O)Nc1ccc(S(=O)(=O)NCC(CCC(=O)O)C(F)(F)F)cc1 (centres undefined) do in these assays?
PLK1 PBD block: 13µM*; HP1b chromo inh: -3%; JMJD2A Tudor: 16µM*; G9a inh: -1%; BAZ2B block: -13%; Sfp PPTase inh: -1%

What do the screens show for `COc1ccc(CN(CC2CCCO2)C(=O)c2cc3sccc3n2C)c(OC)c1` (centres undefined)?
PLK1 PBD block: -7%; HP1b chromo inh: -22%; JMJD2A Tudor: inconclusive; G9a inh: inconclusive; BAZ2B block: 56µM*; Sfp PPTase inh: 5%

Results for COC(=O)c1ccccc1NC(=O)c1ccc(COc2cccc3ccccc23)o1 ?
PLK1 PBD block: -13%; HP1b chromo inh: 37%; JMJD2A Tudor: 1%; G9a inh: inconclusive; BAZ2B block: 1%; Sfp PPTase inh: 56µM*

How did O=C(CSc1nc(-c2ccc(F)cc2)cc(C(F)(F)F)n1)NCc1cccs1 do in these assays?
PLK1 PBD block: -9%; HP1b chromo inh: 46%; JMJD2A Tudor: 8%[57.1 µM]; G9a inh: -3%[59 µM]; BAZ2B block: -11%; Sfp PPTase inh: -15%

What do the screens show for `Brc1ccc(CNc2ccc3ncccc3c2)cc1`?
PLK1 PBD block: 2%; HP1b chromo inh: 46%; JMJD2A Tudor: 18%; G9a inh: 8%[59 µM]; BAZ2B block: -1%; Sfp PPTase inh: -11%

What do the screens show for `Cc1ccc(SCC(=O)OCC(=O)N(CC(C)C)C2CCS(=O)(=O)C2)cc1C` (centres undefined)?
PLK1 PBD block: -5%; HP1b chromo inh: 27%; JMJD2A Tudor: -12%; G9a inh: -45%; BAZ2B block: 5%

Results for O=C(O)C(=Cc1ccccc1Cl)c1ccccc1 ?
PLK1 PBD block: -6%

How did O=C(C[n+]1ccccc1)N/N=C/c1cc(Br)ccc1F do in these assays?
PLK1 PBD block: -8%; HP1b chromo inh: 28%; JMJD2A Tudor: inconclusive; G9a inh: -3%[12.7 µM]; BAZ2B block: 71µM*

Results for COc1cccc(CNC(=O)CC2C(=O)NCCN2CCCc2ccccc2)c1 (centres undefined) ?
PLK1 PBD block: -2%; HP1b chromo inh: 25%; JMJD2A Tudor: -15%; G9a inh: 50µM*; BAZ2B block: -24%; Sfp PPTase inh: 2%

How did CC12CCC(=O)N1C(C(=O)Nc1nc(-c3ccc(F)cc3)cs1)CS2 (centres undefined) do in these assays?
PLK1 PBD block: -9%; HP1b chromo inh: 0%; JMJD2A Tudor: -14%; G9a inh: -3%[59 µM]; BAZ2B block: -6%

How did COc1ccccc1NS(=O)(=O)c1cccc(C(=O)N/N=C/c2c(C)nn(-c3ccccc3)c2N2CCCC2)c1 do in these assays?
PLK1 PBD block: -8%; HP1b chromo inh: 11%; JMJD2A Tudor: -25%; G9a inh: -5%[59 µM]; BAZ2B block: -30%; Sfp PPTase inh: 6%

Results for O=C(NCC(=O)N1CCCCCCC1)c1cccc([N+](=O)[O-])c1 ?
PLK1 PBD block: -5%; HP1b chromo inh: 8%; JMJD2A Tudor: -9%; G9a inh: 1.3µM*; BAZ2B block: -7%

What do the screens show for `O=C(CSc1nnc(-c2ccc(C(F)(F)F)cn2)o1)Nc1cccc(Cl)c1`?
PLK1 PBD block: -7%; HP1b chromo inh: 21%; JMJD2A Tudor: -10%; G9a inh: 29%; BAZ2B block: 50µM*; Sfp PPTase inh: 1%

Results for COc1cc(C(=O)Nc2nc(-c3ccc(F)cc3)cs2)ccc1OCC(=O)N1CCOCC1 ?
PLK1 PBD block: 27µM*; HP1b chromo inh: -17%; JMJD2A Tudor: inconclusive; G9a inh: inconclusive; BAZ2B block: 0%; Sfp PPTase inh: -5%
